# Reference: publication PMC7862700, “An all-to-all approach to the identification of sequence-specific readers for epigenetic DNA modifications on cytosine”
# Experiments:
# Test in all cases: DAPPL (digital affinity profiling via proximity ligation, sequencing); 10 mM Tris-HCl pH 7.5, 50 mM NaCl, 1 mM DTT, 4% glycerol, room temperature, 30 min; GST-TFs on glutathione beads, 16-mer random dsDNA library, 0.1% formaldehyde crosslink after washing; high values mean tight binding
# FEV = target: T1, FEV (Homo sapiens, UniProt Q99581 1-238); conditions: protein: recombinant; tags: N-terminal GST; dsDNA, one strand shown
# T1 sequence: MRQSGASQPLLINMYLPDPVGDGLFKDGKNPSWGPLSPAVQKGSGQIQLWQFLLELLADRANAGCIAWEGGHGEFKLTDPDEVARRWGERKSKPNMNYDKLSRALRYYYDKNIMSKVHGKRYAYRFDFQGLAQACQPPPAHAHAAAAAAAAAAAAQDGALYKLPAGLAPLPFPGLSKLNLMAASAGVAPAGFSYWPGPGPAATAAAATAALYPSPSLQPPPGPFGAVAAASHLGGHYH
# Summary of the method: (§1)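 Human transcription factors were made in yeast as GST fusions, captured on glutathione beads and barcoded with DNA. With a tag-only sample included, the pool was incubated with 200 nmole of a random double-stranded 16-mer DNA library in Tris/NaCl/DTT/glycerol buffer at room temperature for 30 min, then crosslinked with 0.1% formaldehyde after washing, ligated by proximity, amplified and sequenced. For binding signal, each hexamer's read frequency for a factor is divided by its frequency for the tag-only sample.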
# ETV5 = ETV5 (Homo sapiens, UniProt P41161 1-510); conditions: protein: recombinant; tags: N-terminal GST; dsDNA, one strand shown
# Summary of the method: as §1
# HSF1 = HSF1 (Homo sapiens, UniProt Q00613 1-529); conditions: protein: recombinant; tags: N-terminal GST; chain copies: 3; dsDNA, one strand shown
# Summary of the method: as §1
# SPIC = target: T2, SPIC (Homo sapiens, UniProt Q8N5J4 1-248); conditions: protein: recombinant; tags: N-terminal GST; dsDNA, one strand shown
# T2 sequence: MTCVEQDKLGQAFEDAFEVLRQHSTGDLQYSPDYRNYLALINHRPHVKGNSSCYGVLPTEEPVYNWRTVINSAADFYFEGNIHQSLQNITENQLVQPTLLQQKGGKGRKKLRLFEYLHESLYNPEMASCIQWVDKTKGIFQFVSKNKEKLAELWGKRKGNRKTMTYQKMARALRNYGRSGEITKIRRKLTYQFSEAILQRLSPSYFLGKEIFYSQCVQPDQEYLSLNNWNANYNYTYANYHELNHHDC
# Summary of the method: as §1
# ELF4 = ELF4 (Homo sapiens, UniProt Q99607 1-663); conditions: protein: recombinant; tags: N-terminal GST; dsDNA, one strand shown
# Summary of the method: as §1
# ELK4 = target: T3, ELK4 (Homo sapiens, UniProt P28324-2 1-405); conditions: protein: recombinant; tags: N-terminal GST; dsDNA, one strand shown
# T3 sequence: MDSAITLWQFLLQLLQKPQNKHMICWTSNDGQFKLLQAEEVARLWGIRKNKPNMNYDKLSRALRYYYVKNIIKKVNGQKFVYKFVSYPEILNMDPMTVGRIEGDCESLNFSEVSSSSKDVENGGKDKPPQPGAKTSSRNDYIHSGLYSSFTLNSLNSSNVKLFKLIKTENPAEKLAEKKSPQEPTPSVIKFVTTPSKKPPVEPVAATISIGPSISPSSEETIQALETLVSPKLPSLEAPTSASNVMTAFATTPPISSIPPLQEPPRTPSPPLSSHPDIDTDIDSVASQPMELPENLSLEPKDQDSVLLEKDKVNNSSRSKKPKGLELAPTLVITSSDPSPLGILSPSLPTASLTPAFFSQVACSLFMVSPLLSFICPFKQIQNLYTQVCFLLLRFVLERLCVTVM
# Summary of the method: as §1
# ETV2 = target: T4, ETV2 (Homo sapiens, UniProt O00321 1-342); conditions: protein: recombinant; tags: N-terminal GST; dsDNA, one strand shown
# T4 sequence: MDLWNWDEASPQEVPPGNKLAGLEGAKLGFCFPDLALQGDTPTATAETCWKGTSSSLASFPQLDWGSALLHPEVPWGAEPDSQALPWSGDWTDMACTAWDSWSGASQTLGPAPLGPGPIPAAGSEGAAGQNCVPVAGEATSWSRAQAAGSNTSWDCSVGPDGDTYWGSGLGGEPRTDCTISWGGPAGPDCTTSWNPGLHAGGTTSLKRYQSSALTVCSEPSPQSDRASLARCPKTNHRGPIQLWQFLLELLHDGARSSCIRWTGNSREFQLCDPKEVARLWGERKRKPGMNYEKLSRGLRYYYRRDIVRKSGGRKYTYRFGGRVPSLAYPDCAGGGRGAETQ
# Summary of the method: as §1
# ELF3 = target: T5, ELF3 (Homo sapiens, UniProt P78545 1-371); conditions: protein: recombinant; tags: N-terminal GST; dsDNA, one strand shown
# T5 sequence: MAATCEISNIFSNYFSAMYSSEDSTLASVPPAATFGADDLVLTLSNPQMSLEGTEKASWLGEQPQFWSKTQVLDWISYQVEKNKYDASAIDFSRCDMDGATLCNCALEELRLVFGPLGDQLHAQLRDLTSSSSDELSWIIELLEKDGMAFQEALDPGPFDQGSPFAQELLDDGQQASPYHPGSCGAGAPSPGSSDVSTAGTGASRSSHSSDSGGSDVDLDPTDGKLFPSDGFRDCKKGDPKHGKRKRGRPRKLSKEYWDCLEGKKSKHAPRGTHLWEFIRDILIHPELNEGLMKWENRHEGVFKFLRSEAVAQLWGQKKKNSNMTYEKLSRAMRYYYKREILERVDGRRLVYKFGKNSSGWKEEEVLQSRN
# Summary of the method: as §1
# CRX = CRX (Homo sapiens, UniProt O43186 1-299); conditions: protein: recombinant; tags: N-terminal GST; dsDNA, one strand shown
# Summary of the method: as §1
# ETV1 = ETV1 (Homo sapiens, UniProt P50549 1-477); conditions: protein: recombinant; tags: N-terminal GST; dsDNA, one strand shown
# Summary of the method: as §1
# ERF = target: T6, ERF (Homo sapiens, UniProt P50548 1-548); conditions: protein: recombinant; tags: N-terminal GST; dsDNA, one strand shown
# T6 sequence: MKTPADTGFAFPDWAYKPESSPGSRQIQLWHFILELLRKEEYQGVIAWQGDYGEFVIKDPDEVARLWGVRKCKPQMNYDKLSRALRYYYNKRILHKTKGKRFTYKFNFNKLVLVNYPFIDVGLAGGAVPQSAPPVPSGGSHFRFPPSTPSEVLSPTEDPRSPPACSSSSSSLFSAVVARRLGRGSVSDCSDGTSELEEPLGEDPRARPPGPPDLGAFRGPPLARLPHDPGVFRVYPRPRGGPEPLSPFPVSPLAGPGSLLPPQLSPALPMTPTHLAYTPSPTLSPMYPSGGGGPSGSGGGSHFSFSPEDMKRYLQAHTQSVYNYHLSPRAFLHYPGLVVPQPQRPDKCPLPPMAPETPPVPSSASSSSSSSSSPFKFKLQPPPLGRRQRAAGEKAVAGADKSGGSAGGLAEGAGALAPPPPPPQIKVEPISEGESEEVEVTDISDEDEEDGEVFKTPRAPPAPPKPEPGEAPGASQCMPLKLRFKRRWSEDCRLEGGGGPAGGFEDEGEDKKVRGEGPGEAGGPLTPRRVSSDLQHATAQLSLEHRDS
# Summary of the method: as §1
# ETV3L = target: T7, ETV3L (Homo sapiens, UniProt Q6ZN32 1-361); conditions: protein: recombinant; tags: N-terminal GST; dsDNA, one strand shown
# T7 sequence: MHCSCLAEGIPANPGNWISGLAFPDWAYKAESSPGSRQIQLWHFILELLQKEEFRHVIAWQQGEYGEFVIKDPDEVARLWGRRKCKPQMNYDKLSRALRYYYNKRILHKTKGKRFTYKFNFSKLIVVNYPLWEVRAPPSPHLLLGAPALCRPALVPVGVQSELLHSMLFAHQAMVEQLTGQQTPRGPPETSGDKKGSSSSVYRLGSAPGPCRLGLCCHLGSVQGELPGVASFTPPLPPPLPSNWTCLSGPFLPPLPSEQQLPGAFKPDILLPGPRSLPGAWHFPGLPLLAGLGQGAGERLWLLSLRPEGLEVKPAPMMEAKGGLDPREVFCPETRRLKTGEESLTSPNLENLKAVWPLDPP
# Summary of the method: as §1
# ETS2 = target: T8, ETS2 (Homo sapiens, UniProt P15036 1-469); conditions: protein: recombinant; tags: N-terminal GST; dsDNA, one strand shown
# T8 sequence: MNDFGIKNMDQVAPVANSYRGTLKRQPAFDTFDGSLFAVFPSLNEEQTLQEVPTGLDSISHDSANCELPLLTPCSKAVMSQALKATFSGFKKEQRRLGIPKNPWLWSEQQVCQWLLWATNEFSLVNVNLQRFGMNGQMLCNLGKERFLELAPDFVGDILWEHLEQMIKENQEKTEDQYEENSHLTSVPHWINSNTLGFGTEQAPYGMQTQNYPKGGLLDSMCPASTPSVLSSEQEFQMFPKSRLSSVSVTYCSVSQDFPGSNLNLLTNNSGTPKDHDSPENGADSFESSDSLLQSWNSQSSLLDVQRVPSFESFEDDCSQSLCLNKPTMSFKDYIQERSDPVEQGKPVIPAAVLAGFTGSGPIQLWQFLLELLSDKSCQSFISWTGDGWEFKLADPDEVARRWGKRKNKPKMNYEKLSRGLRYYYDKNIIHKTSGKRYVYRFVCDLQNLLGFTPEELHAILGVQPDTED
# Summary of the method: as §1
# SPDEF = target: T9, SPDEF (Homo sapiens, UniProt O95238 1-335); conditions: protein: recombinant; tags: N-terminal GST; dsDNA, one strand shown
# T9 sequence: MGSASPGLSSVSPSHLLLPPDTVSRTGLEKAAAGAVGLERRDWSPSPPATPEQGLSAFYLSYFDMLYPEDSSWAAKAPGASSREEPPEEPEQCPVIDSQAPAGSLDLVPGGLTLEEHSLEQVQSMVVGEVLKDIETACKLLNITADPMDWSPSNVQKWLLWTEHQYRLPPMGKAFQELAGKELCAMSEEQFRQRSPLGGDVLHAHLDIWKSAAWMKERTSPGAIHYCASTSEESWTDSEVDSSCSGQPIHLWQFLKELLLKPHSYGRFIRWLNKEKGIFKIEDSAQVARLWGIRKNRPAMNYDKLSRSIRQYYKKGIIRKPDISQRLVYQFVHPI
# Summary of the method: as §1
# ETV7 = target: T10, ETV7 (Homo sapiens, UniProt Q9Y603 1-341); conditions: protein: recombinant; tags: N-terminal GST; dsDNA, one strand shown
# T10 sequence: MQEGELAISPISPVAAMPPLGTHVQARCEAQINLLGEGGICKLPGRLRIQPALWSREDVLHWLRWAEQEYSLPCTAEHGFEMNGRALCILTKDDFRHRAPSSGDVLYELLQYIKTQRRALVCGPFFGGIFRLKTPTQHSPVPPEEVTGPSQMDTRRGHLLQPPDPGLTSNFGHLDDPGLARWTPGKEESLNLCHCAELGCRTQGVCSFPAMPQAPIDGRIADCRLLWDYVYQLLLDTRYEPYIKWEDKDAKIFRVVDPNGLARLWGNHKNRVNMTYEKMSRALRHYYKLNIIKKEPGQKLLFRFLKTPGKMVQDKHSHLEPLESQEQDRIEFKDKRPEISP
# Summary of the method: as §1
# ELF5 = target: T11, ELF5 (Homo sapiens, UniProt Q9UKW6-2 1-255); conditions: protein: recombinant; tags: N-terminal GST; dsDNA, one strand shown
# T11 sequence: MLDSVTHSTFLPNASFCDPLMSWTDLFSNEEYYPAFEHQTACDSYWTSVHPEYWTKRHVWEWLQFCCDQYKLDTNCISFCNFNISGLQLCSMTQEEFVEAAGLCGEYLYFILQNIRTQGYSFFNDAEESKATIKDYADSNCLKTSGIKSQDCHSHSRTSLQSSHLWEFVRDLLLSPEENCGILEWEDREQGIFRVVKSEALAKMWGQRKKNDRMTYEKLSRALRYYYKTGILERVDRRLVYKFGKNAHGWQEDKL
# Summary of the method: as §1
# ETV3 = target: T12, ETV3 (Homo sapiens, UniProt P41162-2 1-143); conditions: protein: recombinant; tags: N-terminal GST; dsDNA, one strand shown
# T12 sequence: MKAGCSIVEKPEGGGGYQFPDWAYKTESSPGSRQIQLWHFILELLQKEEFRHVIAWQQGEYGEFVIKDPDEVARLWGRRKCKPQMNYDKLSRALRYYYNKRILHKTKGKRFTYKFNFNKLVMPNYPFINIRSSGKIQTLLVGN
# Summary of the method: as §1
# ETV6 = ETV6 (Homo sapiens, UniProt P41212 1-452); conditions: protein: recombinant; tags: N-terminal GST; dsDNA, one strand shown
# Summary of the method: as §1
# Chain of ETV6 (P41212 whole entry): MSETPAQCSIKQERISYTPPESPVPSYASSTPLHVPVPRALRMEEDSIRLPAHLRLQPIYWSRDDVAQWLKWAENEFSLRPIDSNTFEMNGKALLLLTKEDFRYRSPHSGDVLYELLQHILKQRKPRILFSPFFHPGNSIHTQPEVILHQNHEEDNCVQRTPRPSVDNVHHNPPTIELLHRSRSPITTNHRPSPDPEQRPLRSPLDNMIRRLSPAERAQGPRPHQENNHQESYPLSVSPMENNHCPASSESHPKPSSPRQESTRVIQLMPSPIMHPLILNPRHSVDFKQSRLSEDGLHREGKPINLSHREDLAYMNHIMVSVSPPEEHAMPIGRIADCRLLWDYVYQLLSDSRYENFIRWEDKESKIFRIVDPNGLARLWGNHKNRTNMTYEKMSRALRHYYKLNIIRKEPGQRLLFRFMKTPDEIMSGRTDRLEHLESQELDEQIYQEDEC
# Chain of CRX (O43186 whole entry): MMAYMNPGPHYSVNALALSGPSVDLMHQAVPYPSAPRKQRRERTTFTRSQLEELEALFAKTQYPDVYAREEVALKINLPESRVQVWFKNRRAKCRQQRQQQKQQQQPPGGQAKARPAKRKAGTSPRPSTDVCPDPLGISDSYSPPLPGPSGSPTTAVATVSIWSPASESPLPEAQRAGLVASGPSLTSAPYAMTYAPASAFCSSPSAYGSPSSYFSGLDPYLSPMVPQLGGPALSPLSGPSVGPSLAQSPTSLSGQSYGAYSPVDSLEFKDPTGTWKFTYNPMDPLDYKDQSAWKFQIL
# Chain of HSF1 (Q00613 whole entry): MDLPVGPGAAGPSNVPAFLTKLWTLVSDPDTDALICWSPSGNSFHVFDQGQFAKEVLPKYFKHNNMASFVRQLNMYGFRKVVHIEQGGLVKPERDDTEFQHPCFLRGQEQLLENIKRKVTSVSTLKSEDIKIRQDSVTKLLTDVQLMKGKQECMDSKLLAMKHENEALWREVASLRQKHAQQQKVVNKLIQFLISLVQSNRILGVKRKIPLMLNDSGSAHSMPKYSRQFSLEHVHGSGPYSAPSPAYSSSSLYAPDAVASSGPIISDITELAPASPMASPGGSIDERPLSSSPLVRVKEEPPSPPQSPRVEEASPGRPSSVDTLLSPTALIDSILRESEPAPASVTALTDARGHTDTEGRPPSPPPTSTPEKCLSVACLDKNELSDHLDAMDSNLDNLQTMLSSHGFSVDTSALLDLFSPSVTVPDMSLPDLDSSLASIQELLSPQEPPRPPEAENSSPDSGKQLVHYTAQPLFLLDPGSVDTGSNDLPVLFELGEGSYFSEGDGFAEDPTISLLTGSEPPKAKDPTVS
# Chain of ETV5 (P41161 whole entry): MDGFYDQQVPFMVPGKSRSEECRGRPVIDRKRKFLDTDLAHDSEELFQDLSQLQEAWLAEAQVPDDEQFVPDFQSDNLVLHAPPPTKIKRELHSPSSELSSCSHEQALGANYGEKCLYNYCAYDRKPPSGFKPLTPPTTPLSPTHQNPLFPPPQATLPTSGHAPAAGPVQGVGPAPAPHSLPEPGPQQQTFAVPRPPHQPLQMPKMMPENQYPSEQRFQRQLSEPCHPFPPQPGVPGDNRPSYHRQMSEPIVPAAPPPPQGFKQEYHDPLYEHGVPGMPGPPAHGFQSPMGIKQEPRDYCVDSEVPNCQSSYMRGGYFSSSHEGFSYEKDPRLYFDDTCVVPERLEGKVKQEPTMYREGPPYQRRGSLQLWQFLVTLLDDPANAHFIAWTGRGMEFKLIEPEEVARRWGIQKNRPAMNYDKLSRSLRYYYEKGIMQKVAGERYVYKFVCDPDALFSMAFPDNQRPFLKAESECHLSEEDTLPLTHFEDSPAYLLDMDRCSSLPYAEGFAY
# Chain of ETV1 (P50549 whole entry): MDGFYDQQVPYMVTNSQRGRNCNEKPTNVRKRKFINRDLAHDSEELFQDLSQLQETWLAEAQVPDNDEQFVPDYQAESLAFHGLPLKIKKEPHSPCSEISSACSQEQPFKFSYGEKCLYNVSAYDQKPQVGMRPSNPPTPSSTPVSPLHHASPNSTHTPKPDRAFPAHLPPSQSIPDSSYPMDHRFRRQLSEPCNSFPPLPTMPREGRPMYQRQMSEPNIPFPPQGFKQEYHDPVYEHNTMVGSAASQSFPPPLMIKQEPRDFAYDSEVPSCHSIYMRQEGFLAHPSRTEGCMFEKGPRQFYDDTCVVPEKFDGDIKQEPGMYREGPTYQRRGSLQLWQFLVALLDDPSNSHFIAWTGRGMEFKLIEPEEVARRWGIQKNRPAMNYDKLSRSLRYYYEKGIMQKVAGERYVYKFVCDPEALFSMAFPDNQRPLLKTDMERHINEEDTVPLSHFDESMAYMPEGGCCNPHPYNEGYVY
# Chain of ELF4 (Q99607 whole entry): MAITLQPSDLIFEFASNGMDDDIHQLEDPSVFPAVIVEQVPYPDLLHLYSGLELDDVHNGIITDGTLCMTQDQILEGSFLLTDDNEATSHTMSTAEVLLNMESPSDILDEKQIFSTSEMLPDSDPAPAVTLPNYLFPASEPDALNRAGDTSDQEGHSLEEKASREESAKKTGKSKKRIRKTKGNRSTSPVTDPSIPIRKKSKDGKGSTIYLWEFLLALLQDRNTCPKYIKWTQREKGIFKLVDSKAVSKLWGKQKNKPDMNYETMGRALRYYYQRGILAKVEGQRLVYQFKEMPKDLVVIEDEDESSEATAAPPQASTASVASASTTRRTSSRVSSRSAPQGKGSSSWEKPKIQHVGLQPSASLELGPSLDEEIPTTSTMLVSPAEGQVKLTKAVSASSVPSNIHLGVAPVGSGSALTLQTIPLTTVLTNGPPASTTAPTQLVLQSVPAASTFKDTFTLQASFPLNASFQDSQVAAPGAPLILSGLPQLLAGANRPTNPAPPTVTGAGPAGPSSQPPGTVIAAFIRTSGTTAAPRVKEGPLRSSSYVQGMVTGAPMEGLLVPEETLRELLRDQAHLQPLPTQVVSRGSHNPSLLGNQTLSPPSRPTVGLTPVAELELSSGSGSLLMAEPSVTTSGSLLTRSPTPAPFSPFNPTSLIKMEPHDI
sequence,measurement,setting,value
ACTTCG,binding signal,FEV,"1.42 fold enrichment (6-mer frequency, TF over GST control)"
same,binding signal,ETV5,"1.39 fold enrichment (6-mer frequency, TF over GST control)"
same,binding signal,HSF1,"1.65 fold enrichment (6-mer frequency, TF over GST control)"
same,binding signal,SPIC,"1.55 fold enrichment (6-mer frequency, TF over GST control)"
same,binding signal,ELF4,"1.47 fold enrichment (6-mer frequency, TF over GST control)"
same,binding signal,ELK4,"1.25 fold enrichment (6-mer frequency, TF over GST control)"
same,binding signal,ETV2,"1.45 fold enrichment (6-mer frequency, TF over GST control)"
same,binding signal,ELF3,"1.23 fold enrichment (6-mer frequency, TF over GST control)"
same,binding signal,CRX,"1.3 fold enrichment (6-mer frequency, TF over GST control)"
same,binding signal,ETV1,"1.46 fold enrichment (6-mer frequency, TF over GST control)"
same,binding signal,ERF,"1.52 fold enrichment (6-mer frequency, TF over GST control)"
same,binding signal,ETV3L,"1.27 fold enrichment (6-mer frequency, TF over GST control)"
same,binding signal,ETS2,"1.36 fold enrichment (6-mer frequency, TF over GST control)"
same,binding signal,SPDEF,"1.3 fold enrichment (6-mer frequency, TF over GST control)"
same,binding signal,ETV7,"1.26 fold enrichment (6-mer frequency, TF over GST control)"
same,binding signal,ELF5,"1.32 fold enrichment (6-mer frequency, TF over GST control)"
same,binding signal,ETV3,"1.42 fold enrichment (6-mer frequency, TF over GST control)"
same,binding signal,ETV6,"1.36 fold enrichment (6-mer frequency, TF over GST control)"
